Records with an inconclusive call do not appear. A number with no mark means an inactive call. Activity calls are given as the source filed them. Unless noted, calls follow the shape of the full dose curve.
Test system: not listed separately
Test: AP1 Signaling Pathway (AID 357; active = well fitted curve in either direction with a large enough effect, not every such curve was filed as active;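 also: ME-180 reporter cells stimulated with EGF at its EC50 level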)
Settings: ME-180 (cervical carcinoma) AP-1-bla reporter, EGF-induced, beta-lactamase ratio, 5 h; series mostly up to 17.2 µM
Summary of the method: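 Cells are seeded overnight, exposed to compound titrations and an EC50 level of EGF for 5 hours at 37 °C, then loaded with CCF4 dye for 2.5 hours. Beta-lactamase activity under the AP-1 element is read as a blue/green ratio.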

Q: For COc1ccc2c(OC)c3ccoc3nc2c1OC, which outcome is on record?
A: Its outcome is “inactive”.

Q: Which outcome does the source give for Cc1ccccc1CN1C2=NCCN2C(=O)C2=C1CCN(Cc1ccccc1)C2 here?
A: The outcome was “inactive”.

Q: With O=C1NC(=O)C(c2cn(-c3ccccc3)nc2-c2ccc(F)cc2)N1 (centres undefined) as the compound, how does the outcome read?
A: Its outcome is “inactive”.

Target: Cytochrome P450 1A2 (Homo sapiens) (UniProt P05177)
Sequence (P05177 whole entry, looked up): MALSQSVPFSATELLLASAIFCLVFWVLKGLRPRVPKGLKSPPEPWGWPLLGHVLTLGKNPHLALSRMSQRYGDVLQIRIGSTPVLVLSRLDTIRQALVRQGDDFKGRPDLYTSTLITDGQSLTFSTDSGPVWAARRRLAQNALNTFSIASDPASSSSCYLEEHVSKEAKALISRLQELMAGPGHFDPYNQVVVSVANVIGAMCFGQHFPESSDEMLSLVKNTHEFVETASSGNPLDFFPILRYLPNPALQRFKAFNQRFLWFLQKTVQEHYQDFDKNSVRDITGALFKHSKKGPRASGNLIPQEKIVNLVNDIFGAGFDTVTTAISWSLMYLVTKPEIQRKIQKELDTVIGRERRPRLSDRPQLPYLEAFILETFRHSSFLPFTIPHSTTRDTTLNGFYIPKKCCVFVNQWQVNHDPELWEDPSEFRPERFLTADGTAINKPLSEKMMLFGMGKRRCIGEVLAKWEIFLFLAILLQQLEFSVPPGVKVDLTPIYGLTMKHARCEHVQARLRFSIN
Test: p450-cyp1a2 (AID 410); also: potency is read from the fitted curve at half-maximal effect
Settings: recombinant CYP1A2, luciferin-ME demethylation, luminescence; series mostly up to 25.6 µM
Summary of the method: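 Luminescent demethylation readout: Luciferin-ME (100uM, equal to Km) turned over by 20nM CYP1A2 for 60 min at room temperature after NADPH regeneration addition, following 10 min compound preincubation. Normalization used 57 uM furafylline as full inhibition.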

Q: Which Potency does the source give for COc1ccc2c(OC)c3ccoc3nc2c1OC here?
A: The Potency was 0.0794 µM (active).

Q: Which Potency does the source give for Cc1ccccc1CN1C2=NCCN2C(=O)C2=C1CCN(Cc1ccccc1)C2 here?
A: The Potency was “inactive”.

Q: Which Potency does the source give for COc1ccc(C[C@H](N)C(=O)N[C@@H]2[C@H](O)[C@H](n3cnc4c(N(C)C)ncnc43)O[C@@H]2CO)cc1 here?
A: Its Potency is “inactive”.

Test system: not listed separately
Test: Cell Viability - BJ (AID 421);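 also: potency is read from the fitted curve at half-maximal effect; cells exposed to compound for 40 hours at 37 °C before readout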
Settings: BJ fibroblast viability, qHTS
Summary of the method: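 Cytotoxicity in human BJ foreskin fibroblasts is scored as loss of cellular ATP after a 40-hour exposure, measured by luciferase luminescence. Controls are DMSO and 100 uM tamoxifen.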

Q: Which Potency does the source give for CC(=O)O[C@@H]1CC(C)=C2[C@H]1[C@H](C)CC[C@H]2/C=C(\C)C(=O)O here?
A: The Potency was greater than 92 µM.

Q: With Nc1ccccc1N as the compound, how does the Potency read?
A: Its Potency is greater than 92 µM.

Q: For Cc1ccc(N)cc1O, which Potency is on record?
A: The Potency was greater than 92 µM.

Test system: not listed separately
Test: Cell Viability - Hek293 (AID 427;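 active = compounds whose dose-response curve shows a full or clear partial loss of cell viability, called from curve shape rather than a numeric limit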;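 also: potency is read from the fitted curve at half-maximal effect; cells exposed to compound for 40 hours at 37 °C before reading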)
Settings: qHTS
Summary of the method: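 qHTS, human embryonic kidney (adenovirus-transformed) cells; 40 hr cpd, 37 °C; CellTiter-Glo ATP luminescence. Norm: DMSO = 0, 100 uM tamoxifen = 100% inhibition. Hill-fit AC50.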

Q: Which Potency does the source give for CC(=O)O[C@@H]1CC(C)=C2[C@H]1[C@H](C)CC[C@H]2/C=C(\C)C(=O)O here?
A: Its Potency is greater than 92 µM.

Q: For Nc1ccccc1N, which Potency is on record?
A: The Potency was greater than 92 µM.

Q: With Cc1ccc(N)cc1O as the compound, how does the Potency read?
A: The Potency was greater than 92 µM.

Test system: not listed separately
Test: Cell Viability - HepG2 (AID 433);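 also: potency is read from the fitted curve at half-maximal effect; potency for ATP loss meaning cytotoxicity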
Settings: qHTS
Summary of the method: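 Cytotoxicity read as ATP loss (CellTiter-Glo luminescence) after 40 hr compound exposure of HepG2, 1500 cells/well, 37 °C. AC50 by Hill equation; 0% set by DMSO, 100% inhibition by 100 uM tamoxifen.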

Q: With CC(=O)O[C@@H]1CC(C)=C2[C@H]1[C@H](C)CC[C@H]2/C=C(\C)C(=O)O as the compound, how does the Potency read?
A: The Potency was greater than 92 µM.

Q: With Nc1ccccc1N as the compound, how does the Potency read?
A: The Potency was greater than 92 µM.

Q: With Cc1ccc(N)cc1O as the compound, how does the Potency read?
A: The Potency was greater than 92 µM.

Test system: not listed separately
Test: Cell Viability - MRC5 (AID 434);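 also: potency is read from the fitted curve at half-maximal effect; cells exposed to compound for 40 hours at 37 °C; potency reflects cytotoxicity seen as loss of intracellular ATP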
Settings: MRC5 lung fibroblast viability, qHTS
Summary of the method: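 Decrease in intracellular ATP, quantified by luciferase light output, reflects compound toxicity toward MRC5 cells exposed for 40 hr in complete culture medium. Concentration-response curves, scaled between DMSO and 100 uM tamoxifen, gave AC50 values.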

Q: With CC(=O)O[C@@H]1CC(C)=C2[C@H]1[C@H](C)CC[C@H]2/C=C(\C)C(=O)O as the compound, how does the Potency read?
A: The Potency was greater than 92 µM.

Q: For Nc1ccccc1N, which Potency is on record?
A: The Potency was greater than 92 µM.

Q: Which Potency does the source give for Cc1ccc(N)cc1O here?
A: Its Potency is greater than 92 µM.

Test system: not listed separately
Test: Cell Viability - SK-N-SH (AID 435); also: potency is read from the fitted curve at half-maximal effect
Settings: SK-N-SH neuroblastoma cell viability qHTS
Summary of the method: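 qHTS cytotoxicity: CellTiter-Glo ATP luminescence after 40 h compound exposure of human neuroblastoma SK-N-SH cells at 37 °C. AC50 derived by Hill-equation fitting, with DMSO as basal and 100 uM tamoxifen as full inhibition.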

Q: Which Potency does the source give for CC(=O)O[C@@H]1CC(C)=C2[C@H]1[C@H](C)CC[C@H]2/C=C(\C)C(=O)O here?
A: The Potency was greater than 92 µM.

Q: Which Potency does the source give for Nc1ccccc1N here?
A: Its Potency is greater than 92 µM.

Q: Which Potency does the source give for Cc1ccc(N)cc1O here?
A: Its Potency is greater than 92 µM.

Test system: not listed separately
Test: NFAT Signaling Pathway (AID 444; active = well fitted curve in either direction with a large enough effect, not every such curve was filed as active;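 also: carbachol stimulus at about its EC50 of 1 µM final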)
Settings: Jurkat NFAT-bla M1, carbachol, beta-lactamase ratio, 5 h; series mostly up to 17.2 µM
Summary of the method: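 Jurkat cells carrying an NFAT-driven β-lactamase reporter and co-transfected muscarinic M1 receptor were treated with compound plus carbachol (1 uM final, an EC50 level) for 5 h at 37 °C. CCF4 loading followed for 1 h at RT; 460/530 nm ratio gave %activity.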

Q: Which outcome does the source give for COc1ccc2c(OC)c3ccoc3nc2c1OC here?
A: Its outcome is “inactive”.

Q: With Cc1ccccc1CN1C2=NCCN2C(=O)C2=C1CCN(Cc1ccccc1)C2 as the compound, how does the outcome read?
A: Its outcome is “inactive”.

Q: With O=C1NC(=O)C(c2cn(-c3ccccc3)nc2-c2ccc(F)cc2)N1 (centres undefined) as the compound, how does the outcome read?
A: Its outcome is “inactive”.
